Source: PubChem BioAssay AID1159580 (chemical genetic matrix, 2015)
Several values for one entry are separate records, joined by “and”; a condition that tells them apart may be missing. Identical values can stand only once. Out of some 5,500 compounds screened, about 2,000 (36%) were called active. Inconclusive results (about 18%) are left out. Cut-off read from the data, not from the text of the source: active = normalized growth mostly below about 0.91 (no sharp cut-off); inconclusive = no clear call, values can overlap the other calls; inactive = mostly above about 0.92. The list shows a part of the results.

Test: chemical genetic growth profiling, strain panel (AID 1159580);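 note: tested at 20 µM; growth read once vehicle control cultures reached saturation at 30 °C; 1 = growth at the plate median or of vehicle wells; lower values mean less growth of the strain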
Conditions: S. cerevisiae deletion strains, growth OD

Measured: normalized growth

C[N+](C)(C)CC(=O)[O-]
inactive: locus YAL013W, strain DEP1, active compounds read low 0.992 | locus YAL021C, strain ccr4, active compounds read low 0.993 | locus YAL026C, strain drs2, active compounds read low 0.983 | locus YAL030W, strain snc1, active compounds read low 1 | locus YBL061C, strain skt5, active compounds read low 0.978 | locus YBR009C, strain hhf1, active compounds read low 1 | locus YBR021W, strain FUR4, active compounds read low 1.16 | locus YBR023C, strain chs3, active compounds read low 0.998 | locus YBR171W, strain sec66, active compounds read low 0.981 | locus YBR229C, strain ROT2, active compounds read low 0.993 | locus YBR231C, strain swc5, active compounds read low 0.969 | locus YBR279W, strain paf1, active compounds read low 0.997 | locus YCL011C, strain gbp2, active compounds read low 0.982 | locus YCL016C, strain dcc1, active compounds read low 1 | locus YCL029C, strain bik1, active compounds read low 0.982 | locus YCL061C, strain MRC1, active compounds read low 0.972 | locus YCL069W, strain vba3, active compounds read low 0.997 | locus YCR088W, strain abp1, active compounds read low 0.996 | locus YDL005C, strain med2, active compounds read low 0.959 | locus YDL035C, strain GPR1, active compounds read low 0.994 | locus YDL040C, strain nat1, active compounds read low 0.988 | locus YDL074C, strain BRE1, active compounds read low 0.949 | locus YDL101C, strain DUN1, active compounds read low 0.998 | locus YDL134C, strain PPH21, active compounds read low 1.01 | locus YDL185W, strain tfp1, active compounds read low 0.95 | locus YDL192W, strain arf1, active compounds read low 0.985 | locus YDR001C, strain nth1, active compounds read low 0.957 | locus YDR069C, strain doa4, active compounds read low 0.955 | locus YDR101C, strain arx1, active compounds read low 0.969 | locus YDR137W, strain rgp1, active compounds read low 1.02 | locus YDR150W, strain NUM1, active compounds read low 0.981 | locus YDR159W, strain sac3, active compounds read low 0.978 | locus YDR162C, strain NBP2, active compounds read low 0.996 | locus YDR195W, strain ref2 0.974 | locus YDR297W, strain sur2, active compounds read low 0.994 | locus YDR318W, strain mcm21, active compounds read low 0.992 | locus YDR334W, strain swr1, active compounds read low 0.939 | locus YDR335W, strain msn5, active compounds read low 0.964 | locus YDR388W, active compounds read low 0.997 | locus YDR392W, strain spt3, active compounds read low 1 | locus YDR502C, strain sam2, active compounds read low 0.986 | locus YEL003W, strain gim4, active compounds read low 0.99 | locus YEL037C, strain rad23, active compounds read low 0.989 | locus YEL061C, strain CIN8 (second series), active compounds read low 0.992 | locus YEL061C, strain CIN8, active compounds read low 0.996 | locus YER015W, strain faa2, active compounds read low 0.993 | locus YER016W, strain bim1, active compounds read low 1.02 | locus YER110C, active compounds read low 0.985 | locus YER111C, strain swi4, active compounds read low 0.992 | locus YER155C, strain BEM2 (second series), active compounds read low 0.987 | locus YER155C, strain BEM2, active compounds read low 0.996 | locus YER167W, strain BCK2, active compounds read low 0.993 | locus YFR010W, strain ubp6, active compounds read low 0.958 | locus YGL078C, strain dbp3, active compounds read low 0.998 | locus YGL086W, strain mad1, active compounds read low 1.01 | locus YGL167C, strain pmr1, active compounds read low 0.978 | locus YGL173C, strain kem1, active compounds read low 1 | locus YGL227W, strain vid30, active compounds read low 0.968 | locus YGL240W, strain doc1, active compounds read low 0.981 | locus YGL248W, strain PDE1, active compounds read low 0.989 | locus YGL253W, strain hxk2, active compounds read low 0.962 | locus YGR078C, strain PAC10, active compounds read low 0.955 | locus YGR135W, strain pre9, active compounds read low 0.984 | locus YGR229C, strain SMI1, active compounds read low 0.979 | locus YGR252W, strain gcn5, active compounds read low 1.19 | locus YHR013C, strain ard1, active compounds read low 0.992 | locus YHR027C, strain rpn1, active compounds read low 0.983 | locus YHR030C, strain SLT2, active compounds read low 0.993 and 0.982 | locus YHR079C, strain IRE1 (second series), active compounds read low 0.982 | locus YHR079C, strain IRE1, active compounds read low 0.989 | locus YHR094C, strain hxt1, active compounds read low 0.973 | locus YHR129C, strain ARP1, active compounds read low 0.994 | locus YHR142W, strain chs7, active compounds read low 0.963 | locus YHR200W, strain rpn10, active compounds read low 0.978 | locus YIL066C, strain RNR3, active compounds read low 0.983 | locus YIL073C, strain SPO22, active compounds read low 0.94 | locus YIL125W, strain kgd1, active compounds read low 0.988 | locus YIR030C, strain dcg1, active compounds read low 0.994 | locus YJL092W, strain hpr5, active compounds read low 0.989 | locus YJL095W, strain BCK1 (second series), active compounds read low 0.979 | locus YJL095W, strain BCK1, active compounds read low 0.987 and 0.995 | locus YJL115W, strain asf1, active compounds read low 0.966 | locus YJL129C, strain trk1, active compounds read low 0.958 | locus YJL134W, strain LCB3, active compounds read low 1 | locus YJL154C, strain vps35, active compounds read low 0.963 | locus YJL164C, strain tpk1, active compounds read low 1.01 | locus YJL166W, strain qcr8, active compounds read low 0.978 | locus YJL168C, strain set2, active compounds read low 0.992 | locus YJL187C, strain SWE1 (second series), active compounds read low 0.988 | locus YJL187C, strain SWE1, active compounds read low 0.964 | locus YJR043C, strain POL32, active compounds read low 0.998 | locus YJR066W, strain TOR1, active compounds read low 0.948
